# Data from article PMC8384837, “Expanding the binding specificity for RNA recognition by a PUF domain”.
# Key:
# Assay in all cases: yeast three-hybrid, YBZ-1, SC-Leu-His + 0.5 mM 3-AT, 4 days
# Settings in all cases: tags: N-Gal4 AD-HA kept; label: inside an RPR1-promoter hybrid RNA with tandem MS2 sites; ssRNA
# PUM1 PUF domain R8-RHL = PUM1 PUF domain R8-RHL (Homo sapiens, UniProt Q14671 828-1176, N1122R;Y1123H;Q1126L)
# Summary of the method: (§1)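 Matching RNA elements and Pumilio-1 PUF domain libraries, randomized at the three base-contacting residues of every repeat, were co-expressed from a centromeric plasmid in strain YBZ-1 (LexA–MS2 coat fusion, HIS3 reporter). The repeat regions were PCR-amplified and Illumina-sequenced from cells grown four days on SC-Leu (input) or SC-Leu-His + 0.5 mM 3-AT (selection). The interaction score is the log change in variant frequency from input to selection. It is computed in log2, with a pseudocount of 1 for absent variants.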
# PUM1 PUF domain R8-PWL = PUM1 PUF domain R8-PWL (Homo sapiens, UniProt Q14671 828-1176, N1122P;Y1123W;Q1126L)
# Summary of the method: as §1
# PUM1 PUF domain R6-VYE = biological target: T1, PUM1 PUF domain R6-VYE (Homo sapiens, UniProt Q14671 828-1176, N1043V;Q1047E)
# T1 sequence: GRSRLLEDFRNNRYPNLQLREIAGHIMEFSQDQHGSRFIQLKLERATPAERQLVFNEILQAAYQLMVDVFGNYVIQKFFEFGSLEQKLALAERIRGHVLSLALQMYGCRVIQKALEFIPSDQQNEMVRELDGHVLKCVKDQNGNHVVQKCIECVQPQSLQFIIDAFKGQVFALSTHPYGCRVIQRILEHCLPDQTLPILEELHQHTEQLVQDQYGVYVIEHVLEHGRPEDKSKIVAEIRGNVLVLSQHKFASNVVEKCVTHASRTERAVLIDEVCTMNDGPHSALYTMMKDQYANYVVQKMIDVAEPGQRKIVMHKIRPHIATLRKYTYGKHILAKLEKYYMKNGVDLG
# Summary of the method: as §1
# PUM1 PUF domain R7-RSS = PUM1 PUF domain R7-RSS (Homo sapiens, UniProt Q14671 828-1176, S1079R;N1080S;E1083S)
# Summary of the method: as §1
# PUM1 PUF domain R3-YRQ = PUM1 PUF domain R3-YRQ (Homo sapiens, UniProt Q14671 828-1176, C935Y)
# Summary of the method: as §1
# PUM1 PUF domain R3-FCL = PUM1 PUF domain R3-FCL (Homo sapiens, UniProt Q14671 828-1176, C935F;R936C;Q939L)
# Summary of the method: as §1
# PUM1 PUF domain R3-LRG = PUM1 PUF domain R3-LRG (Homo sapiens, UniProt Q14671 828-1176, C935L;Q939G)
# Summary of the method: as §1
# PUM1 PUF domain R5-WWW = PUM1 PUF domain R5-WWW (Homo sapiens, UniProt Q14671 828-1176, C1007W;R1008W;Q1011W)
# Summary of the method: as §1
# PUM1 PUF domain R5-KRC = PUM1 PUF domain R5-KRC (Homo sapiens, UniProt Q14671 828-1176, C1007K;Q1011C)
# Summary of the method: as §1
# PUM1 PUF domain R5-SVT = PUM1 PUF domain R5-SVT (Homo sapiens, UniProt Q14671 828-1176, C1007S;R1008V;Q1011T)
# Summary of the method: as §1
# PUM1 PUF domain R5-HRS = PUM1 PUF domain R5-HRS (Homo sapiens, UniProt Q14671 828-1176, C1007H;Q1011S)
# Summary of the method: as §1
# PUM1 PUF domain R4-SPI = PUM1 PUF domain R4-SPI (Homo sapiens, UniProt Q14671 828-1176, N971S;H972P;Q975I)
# Summary of the method: as §1
# PUM1 PUF domain R4-GNG = PUM1 PUF domain R4-GNG (Homo sapiens, UniProt Q14671 828-1176, N971G;H972N;Q975G)
# Summary of the method: as §1
# PUM1 PUF domain R3-DHR = PUM1 PUF domain R3-DHR (Homo sapiens, UniProt Q14671 828-1176, C935D;R936H;Q939R)
# Summary of the method: as §1
# PUM1 PUF domain R3-SRH = PUM1 PUF domain R3-SRH (Homo sapiens, UniProt Q14671 828-1176, C935S;Q939H)
# Summary of the method: as §1
# PUM1 PUF domain R7-LYG = PUM1 PUF domain R7-LYG (Homo sapiens, UniProt Q14671 828-1176, S1079L;N1080Y;E1083G)
# Summary of the method: as §1
# PUM1 PUF domain R1-KSA = PUM1 PUF domain R1-KSA (Homo sapiens, UniProt Q14671 828-1176, S863K;R864S;Q867A)
# Summary of the method: as §1
# PUM1 PUF domain R4-GMC = PUM1 PUF domain R4-GMC (Homo sapiens, UniProt Q14671 828-1176, N971G;H972M;Q975C)
# Summary of the method: as §1
# PUM1 PUF domain R4-WAK = PUM1 PUF domain R4-WAK (Homo sapiens, UniProt Q14671 828-1176, N971W;H972A;Q975K)
# Summary of the method: as §1
# PUM1 PUF domain R3-KPS = PUM1 PUF domain R3-KPS (Homo sapiens, UniProt Q14671 828-1176, C935K;R936P;Q939S)
# Summary of the method: as §1
# Sequence of PUM1 PUF domain R4-GNG (Q14671 828-1176 N971G/H972N/Q975G): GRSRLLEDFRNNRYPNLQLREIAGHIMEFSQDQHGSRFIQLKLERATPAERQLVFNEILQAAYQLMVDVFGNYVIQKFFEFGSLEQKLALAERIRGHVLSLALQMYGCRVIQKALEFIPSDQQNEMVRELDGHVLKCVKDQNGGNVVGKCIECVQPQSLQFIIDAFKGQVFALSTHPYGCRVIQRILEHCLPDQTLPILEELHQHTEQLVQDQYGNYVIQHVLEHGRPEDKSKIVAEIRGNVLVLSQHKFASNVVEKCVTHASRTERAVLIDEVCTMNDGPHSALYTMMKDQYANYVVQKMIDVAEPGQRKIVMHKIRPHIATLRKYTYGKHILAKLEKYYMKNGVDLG
# Sequence of PUM1 PUF domain R5-KRC (Q14671 828-1176 C1007K/Q1011C): as the sequence (Q14671 828-1176 N971G/H972N/Q975G) above, with G144N, N145H, G148Q, C180K, Q184C counted along it
# Sequence of PUM1 PUF domain R5-HRS (Q14671 828-1176 C1007H/Q1011S): as the sequence (Q14671 828-1176 N971G/H972N/Q975G) above, with G144N, N145H, G148Q, C180H, Q184S counted along it
sequence,measurement,setting,value
GGCUAGAACUAGUGGAUCCCCCGGCGCCCGGCGGCUCGAGCCCGGGUAAGCGUAAAUAGUCUGCAUGCCGCCGGGCGCCAUGCCUGCAGGUCGACUCUAGAAAACAUG,binding signal,PUM1 PUF domain R8-RHL,5.48 log2 enrichment (interaction score)
same,binding signal,PUM1 PUF domain R8-PWL,3.61 log2 enrichment (interaction score)
GGCUAGAACUAGUGGAUCCCCCGGCGCCCGGCGGCUCGAGCCCGGGUAAGUGAAAAUAGUCUGCAUGCCGCCGGGCGCCAUGCCUGCAGGUCGACUCUAGAAAACAUG,binding signal,PUM1 PUF domain R6-VYE,7.22 log2 enrichment (interaction score)
GGCUAGAACUAGUGGAUCCCCCGGCGCCCGGCGGCUCGAGCCCGGGUAAGUUUAAAUAGUCUGCAUGCCGCCGGGCGCCAUGCCUGCAGGUCGACUCUAGAAAACAUG,binding signal,PUM1 PUF domain R7-RSS,2.76 log2 enrichment (interaction score)
GGCUAGAACUAGUGGAUCCCCCGGCGCCCGGCGGCUCGAGCCCGGGUAAGUGUAAGUAGUCUGCAUGCCGCCGGGCGCCAUGCCUGCAGGUCGACUCUAGAAAACAUG,binding signal,PUM1 PUF domain R3-YRQ,3.31 log2 enrichment (interaction score)
same,binding signal,PUM1 PUF domain R3-FCL,4.28 log2 enrichment (interaction score)
same,binding signal,PUM1 PUF domain R3-LRG,3.85 log2 enrichment (interaction score)
GGCUAGAACUAGUGGAUCCCCCGGCGCCCGGCGGCUCGAGCCCGGGUAAGUGGAAAUAGUCUGCAUGCCGCCGGGCGCCAUGCCUGCAGGUCGACUCUAGAAAACAUG,binding signal,PUM1 PUF domain R6-VYE,2.43 log2 enrichment (interaction score)
GGCUAGAACUAGUGGAUCCCCCGGCGCCCGGCGGCUCGAGCCCGGGUAAGUGUGAAUAGUCUGCAUGCCGCCGGGCGCCAUGCCUGCAGGUCGACUCUAGAAAACAUG,binding signal,PUM1 PUF domain R5-WWW,3.25 log2 enrichment (interaction score)
same,binding signal,PUM1 PUF domain R5-KRC,1.03 log2 enrichment (interaction score)
same,binding signal,PUM1 PUF domain R5-SVT,3.92 log2 enrichment (interaction score)
same,binding signal,PUM1 PUF domain R5-HRS,0.46 log2 enrichment (interaction score)
GGCUAGAACUAGUGGAUCCCCCGGCGCCCGGCGGCUCGAGCCCGGGUAAGUGUACAUAGUCUGCAUGCCGCCGGGCGCCAUGCCUGCAGGUCGACUCUAGAAAACAUG,binding signal,PUM1 PUF domain R4-SPI,0.54 log2 enrichment (interaction score)
same,binding signal,PUM1 PUF domain R4-GNG,2.39 log2 enrichment (interaction score)
GGCUAGAACUAGUGGAUCCCCCGGCGCCCGGCGGCUCGAGCCCGGGUAAGUGUAAAUAGUCUGCAUGCCGCCGGGCGCCAUGCCUGCAGGUCGACUCUAGAAAACAUG,binding signal,PUM1 PUF domain R8-RHL,3.23 log2 enrichment (interaction score)
same,binding signal,PUM1 PUF domain R8-PWL,2.93 log2 enrichment (interaction score)
same,binding signal,PUM1 PUF domain R5-KRC,2.12 log2 enrichment (interaction score)
same,binding signal,PUM1 PUF domain R4-GNG,1.49 log2 enrichment (interaction score)
same,binding signal,PUM1 PUF domain R3-DHR,3.23 log2 enrichment (interaction score)
same,binding signal,PUM1 PUF domain R3-SRH,4.37 log2 enrichment (interaction score)
GGCUAGAACUAGUGGAUCCCCCGGCGCCCGGCGGCUCGAGCCCGGGUAAGUCUAAAUAGUCUGCAUGCCGCCGGGCGCCAUGCCUGCAGGUCGACUCUAGAAAACAUG,binding signal,PUM1 PUF domain R7-LYG,2.93 log2 enrichment (interaction score)
same,binding signal,PUM1 PUF domain R7-RSS,1.34 log2 enrichment (interaction score)
GGCUAGAACUAGUGGAUCCCCCGGCGCCCGGCGGCUCGAGCCCGGGUAAGUGUAAAUCGUCUGCAUGCCGCCGGGCGCCAUGCCUGCAGGUCGACUCUAGAAAACAUG,binding signal,PUM1 PUF domain R1-KSA,3.27 log2 enrichment (interaction score)
GGCUAGAACUAGUGGAUCCCCCGGCGCCCGGCGGCUCGAGCCCGGGUAAGUGUCAAUAGUCUGCAUGCCGCCGGGCGCCAUGCCUGCAGGUCGACUCUAGAAAACAUG,binding signal,PUM1 PUF domain R5-KRC,3.63 log2 enrichment (interaction score)
same,binding signal,PUM1 PUF domain R5-HRS,2.88 log2 enrichment (interaction score)
GGCUAGAACUAGUGGAUCCCCCGGCGCCCGGCGGCUCGAGCCCGGGUAAGUGUAUAUAGUCUGCAUGCCGCCGGGCGCCAUGCCUGCAGGUCGACUCUAGAAAACAUG,binding signal,PUM1 PUF domain R4-GMC,3.12 log2 enrichment (interaction score)
same,binding signal,PUM1 PUF domain R4-SPI,2.21 log2 enrichment (interaction score)
same,binding signal,PUM1 PUF domain R4-GNG,3.28 log2 enrichment (interaction score)
same,binding signal,PUM1 PUF domain R4-WAK,2.71 log2 enrichment (interaction score)
GGCUAGAACUAGUGGAUCCCCCGGCGCCCGGCGGCUCGAGCCCGGGUAAGUGUUAAUAGUCUGCAUGCCGCCGGGCGCCAUGCCUGCAGGUCGACUCUAGAAAACAUG,binding signal,PUM1 PUF domain R5-KRC,3.89 log2 enrichment (interaction score)
same,binding signal,PUM1 PUF domain R5-HRS,4.01 log2 enrichment (interaction score)
GGCUAGAACUAGUGGAUCCCCCGGCGCCCGGCGGCUCGAGCCCGGGUAAGUGUAAUUAGUCUGCAUGCCGCCGGGCGCCAUGCCUGCAGGUCGACUCUAGAAAACAUG,binding signal,PUM1 PUF domain R3-KPS,3.86 log2 enrichment (interaction score)
same,binding signal,PUM1 PUF domain R3-LRG,0.54 log2 enrichment (interaction score)
